The results in this text go back to PubChem BioAssay (NCI).

Holding throughout (test): NCI-60 one-dose screen, 48 h (100 = growth as untreated, 0 = no growth, -100 = all killed)
For one assay, the system named is NCI-H23 lung. Particulars: 10 µM unless noted.
Another assay concerns NCI-H226 lung. Particulars: 10 µM unless noted.
The next assay relates to NCI-H322M lung. Particulars: 10 µM unless noted.
The next assay has as its system HOP-62 NSCLC. Particulars: 10 µM unless noted.
The test system of the next assay is NCI-H460 lung. To be noted: 10 µM unless noted.
The next assay relates to HOP-92 NSCLC. To be noted: 10 µM unless noted.
Another assay concerns NCI-H522 lung. Particulars: 10 µM unless noted.
A further assay concerns A549/ATCC NSCLC. To be noted: 10 µM unless noted.
For the next assay, the system named is 786-0 renal. Particulars: 10 µM unless noted.
A further assay deals with COLO 205 colon. Particulars: 10 µM unless noted.
In another assay the test system is DU-145 prostate. To be noted: 10 µM unless noted.
The next assay has as its system K-562 leukemia. Particulars: 10 µM unless noted.
A further assay deals with MALME-3M melanoma. To be noted: 10 µM unless noted.
Another assay deals with MDA-MB-231 breast. Particulars: 10 µM unless noted.
In a further assay the test system is RXF 393 renal. To be noted: 10 µM unless noted.
For another assay, the system named is SF-268 CNS. To be noted: 10 µM unless noted.
For a further assay, the system named is SF-295 CNS. Particulars: 10 µM unless noted.
The subject of a further assay is SF-539 CNS. Particulars: 10 µM unless noted.
Another assay deals with UACC-257 melanoma. Particulars: 10 µM.
In the next assay the test system is M14 melanoma. Particulars: 10 µM unless noted.

About 83,000 compounds went through this panel and 20% of them were active in at least one assay; those are over-represented in the sample as a whole.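 Single-concentration screen, 48 h exposure, 96-well plates. Endpoint: percent growth. Below 10 = active.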 A number with no mark means an inactive call. Active and inactive are the calls of the source.

In the case of `CCN(CC)CCN1C(=O)c2c(c3c4cc(Br)ccc4[nH]c3c3ccc4ccccc4c23)C1=O`, the growth in the assay on NCI-H23 lung was -81.8% (active); in the assay on NCI-H226 lung, 60.8%; in the assay on NCI-H322M lung it was -92.3% (active); in the assay on HOP-62 NSCLC it was -66.9% (active); in the assay on NCI-H460 lung it was -65.8% (active); in the assay with HOP-92 NSCLC it was -65.1% (active). For the same compound, the growth in the assay on NCI-H522 lung is -41.9% (active); in the assay on A549/ATCC NSCLC, -80.1% (active); in the assay with 786-0 renal it was -85.9% (active); with COLO 205 colon, -3.78% (active); in the assay with DU-145 prostate it was -94.1% (active); with K-562 leukemia it was -64.8% (active). Further, the growth was -69.1% (active) in the assay with MALME-3M melanoma; -65.3% (active) with MDA-MB-231 breast; -77.3% (active) with RXF 393 renal; -42.2% (active) in the assay with SF-268 CNS; -89% (active) in the assay on SF-295 CNS; -96.9% (active) in the assay on SF-539 CNS. Also, the growth with UACC-257 melanoma is 103%; in the assay on M14 melanoma it was -63.9% (active).
Take `O=C(CSc1ccc(-c2nc3ccccc3[nH]2)cn1)N1CCN(c2ccccc2F)CC1`: the growth with NCI-H23 lung is 67.3%; with NCI-H226 lung it was 59.6%; in the assay on NCI-H322M lung, 101%; in the assay on HOP-62 NSCLC, 89.8%; in the assay with NCI-H460 lung, 88.5%; in the assay on HOP-92 NSCLC, 71.9%. In addition, the growth is 52.4% in the assay on NCI-H522 lung; 81.2% in the assay on A549/ATCC NSCLC; 95.4% with 786-0 renal; 79.7% in the assay with COLO 205 colon; 90.7% in the assay on DU-145 prostate; 41.9% in the assay with K-562 leukemia. Also, the growth in the assay with MALME-3M melanoma is 90.8%; with MDA-MB-231 breast, 100%; in the assay with RXF 393 renal it was 90.7%; in the assay with SF-268 CNS it was 87.7%; in the assay with SF-295 CNS, 61.4%; in the assay on SF-539 CNS, 92.1%. Further, the growth in the assay with UACC-257 melanoma is 56.2%; in the assay on M14 melanoma it was 59.8%.
As for `COc1cc2cc(Oc3ccc(NC(=O)c4cccc(C(F)(F)F)c4)cc3)c(C)nc2cc1OCCN(C)C`, the growth with NCI-H23 lung is 90.4%; with NCI-H226 lung it was 95.5%; in the assay on NCI-H322M lung it was 104%; with HOP-62 NSCLC, 97.9%; in the assay on NCI-H460 lung it was 47.1%; with HOP-92 NSCLC, 62%. In addition, the growth in the assay with NCI-H522 lung was 99.9%; in the assay with A549/ATCC NSCLC it was 89.2%; in the assay with 786-0 renal, 60.1%; with COLO 205 colon it was 95.8%; in the assay with DU-145 prostate it was 68.6%; with K-562 leukemia, 7.14% (active). In addition, the growth in the assay with MALME-3M melanoma is -73.7% (active); in the assay on MDA-MB-231 breast, 79%; with RXF 393 renal, 39.6%; with SF-268 CNS, 92%; with SF-295 CNS, -50.5% (active); in the assay with SF-539 CNS, 63.3%. Also, the growth in the assay with UACC-257 melanoma is 93.2%; in the assay with M14 melanoma it was 80.8%.
`COc1ccc(CCN2C(=O)/C(=C/c3nc(CO)cs3)SC2=S)cc1`: the growth with NCI-H23 lung is 86.7%; with NCI-H226 lung, 101%; in the assay with NCI-H322M lung, 95.7%; with HOP-62 NSCLC, 82.8%; in the assay with NCI-H460 lung, 102%; with HOP-92 NSCLC it was 27.7%. Further, the growth in the assay with NCI-H522 lung is 35.9%; with A549/ATCC NSCLC, 95.3%; in the assay with 786-0 renal, 27.9%; in the assay on COLO 205 colon, 102%; in the assay with DU-145 prostate, 46.1%; in the assay on K-562 leukemia it was 60.4%. The growth with MALME-3M melanoma is 73.2%; with MDA-MB-231 breast it was 53.2%; in the assay on RXF 393 renal it was 51.1%; in the assay on SF-268 CNS, 94.8%; with SF-295 CNS it was 101%; in the assay on SF-539 CNS, 11.2%. In addition, the growth is 91.2% in the assay on UACC-257 melanoma and 85.3% in the assay on M14 melanoma.
On to `CC(C)=CCc1c2c(c(O)c3c1O[C@]14C(=C[C@@H]5C[C@H]1C(C)(C)O[C@@]4(C/C=C(/C)C(=O)O)C5=O)C3=O)CC(O)C(C)(C)O2` (stereo not given in full), for which the growth in the assay with NCI-H23 lung is -60.3% (active); in the assay on NCI-H226 lung, 18.4%; with NCI-H322M lung it was 11.6%; with HOP-62 NSCLC, -19.3% (active); in the assay on NCI-H460 lung, -33.2% (active); with HOP-92 NSCLC, -8.8% (active). For the same compound, the growth with NCI-H522 lung is -53.9% (active); in the assay with A549/ATCC NSCLC, -9.15% (active); with 786-0 renal it was -39.6% (active); in the assay on COLO 205 colon, -67% (active); in the assay on DU-145 prostate it was -78.2% (active); in the assay on K-562 leukemia, 5.83% (active). Also, the growth in the assay with MALME-3M melanoma was -38.5% (active); in the assay with MDA-MB-231 breast, 0.342% (active); in the assay with RXF 393 renal, -77.4% (active); in the assay with SF-268 CNS, -40.7% (active); in the assay with SF-295 CNS it was -48.5% (active); in the assay with SF-539 CNS, -37.2% (active). Further, the growth in the assay with UACC-257 melanoma is -32.5% (active); in the assay on M14 melanoma, -24.8% (active).
Take `CCOC(=O)c1ccc(N/C=C/C(=O)c2ccccc2)cc1`: the growth was 103% in the assay on NCI-H23 lung; 105% with NCI-H226 lung; 97% in the assay with NCI-H322M lung; 111% with HOP-62 NSCLC; 104% in the assay with NCI-H460 lung; 124% in the assay on HOP-92 NSCLC. Further, the growth in the assay on NCI-H522 lung is 94.8%; with A549/ATCC NSCLC it was 101%; in the assay with 786-0 renal it was 94%; in the assay with COLO 205 colon, 101%; in the assay on DU-145 prostate, 101%; in the assay with K-562 leukemia it was 98.8%. Also, the growth in the assay with MALME-3M melanoma was 107%; in the assay on MDA-MB-231 breast, 105%; in the assay on RXF 393 renal, 99%; in the assay on SF-268 CNS, 102%; in the assay on SF-295 CNS it was 93.4%; in the assay with SF-539 CNS it was 101%. In addition, the growth in the assay with UACC-257 melanoma is 108%; in the assay on M14 melanoma it was 97%.
On to `O=C(Cn1cc(CN2C(=O)c3ccc([N+](=O)[O-])cc3C2=O)nn1)Nc1ccccc1Br`, for which the growth in the assay on NCI-H23 lung is 98.1%; in the assay with NCI-H226 lung, 104%; in the assay on NCI-H322M lung, 98.2%; in the assay with HOP-62 NSCLC, 109%; with NCI-H460 lung, 108%; in the assay on HOP-92 NSCLC, 114%. Besides, the growth in the assay with NCI-H522 lung was 102%; in the assay with A549/ATCC NSCLC, 108%; with 786-0 renal, 107%; in the assay on COLO 205 colon it was 117%; in the assay with DU-145 prostate it was 113%; in the assay on K-562 leukemia, 98.5%. The growth with MALME-3M melanoma was 99.5%; in the assay with MDA-MB-231 breast, 103%; with RXF 393 renal it was 119%; with SF-268 CNS it was 106%; in the assay on SF-295 CNS, 108%; in the assay on SF-539 CNS, 107%. The growth in the assay on UACC-257 melanoma was 106%; in the assay with M14 melanoma, 101%.
With `O=S(=O)(Nc1cc(Cl)c(F)c(Cl)c1)c1ccc(-c2cnc(C3CC3)o2)cc1`, the growth was 45.3% in the assay on NCI-H23 lung; 49.4% in the assay with NCI-H226 lung; 49.9% with NCI-H322M lung; 36.2% in the assay with HOP-62 NSCLC; 16.5% in the assay on NCI-H460 lung; 63% in the assay on HOP-92 NSCLC. In addition, the growth was 32.8% in the assay on NCI-H522 lung; 41.5% with A549/ATCC NSCLC; 43.5% with 786-0 renal; 8.82% (active) with COLO 205 colon; 24.4% in the assay on DU-145 prostate; 15% in the assay on K-562 leukemia. In addition, the growth in the assay with MALME-3M melanoma was 55%; in the assay on MDA-MB-231 breast, 56.2%; in the assay on RXF 393 renal it was 5.28% (active); with SF-268 CNS, 73.9%; in the assay on SF-295 CNS, 16.8%; with SF-539 CNS, 19.2%. Further, the growth with UACC-257 melanoma was 70.3%; in the assay on M14 melanoma, 23%.
